Source: PubChem BioAssay AID1362 (SRMLSC, 2008)
In all, about 190,000 compounds went through this assay and about 4,000 (2.1%) were called active. No stated cut-off is given here; in the data, active means inhibition above about 58%; inactive means the rest, inconclusive results apart; tested in S. cerevisiae. Only a selection was taken, and actives are over-represented in it overall.

Assay: growth inhibition of WT strain, primary screen, mitochondrial fusion inhibitor project, WT and mutant strains, chemical genetic (AID 1362)
Conditions: mitochondrial fusion phenotypic screen, at 10 µM
[1] = WT strain, growth inhibition, stronger effect = higher value

Structure (SMILES) | inhibition [1] | inhibition (mutant strain inhibition) [%]
COc1ccc(N2CCN(CCNC(=O)CCN3C(=O)COc4ccccc43)CC2)cc1 | -0.99% (inactive) | 42.7
COc1ccc(/C=C/C(=O)OCC(=O)Nc2cccc(Oc3ccccc3)c2)c(OC)c1 | 7.56% (inactive) | 8.13
COc1ccc(NC(C)=O)cc1NC(=O)CN1CCN(C2c3ccccc3-c3ccccc32)CC1 | 60.1% (active) | 41.5
COc1ccccc1N1CCN(CC(=O)NCCc2ccc(S(N)(=O)=O)cc2)CC1 | -0.9% (inactive) | 3.52
C=CCN(CC=C)CCOc1ccccc1[N+](=O)[O-] | 1.42% (inactive) | 1.87
CCc1ccccc1N1C(=O)C2C3CC(=O)C(c4ccccc43)C2C1=O (centres undefined) | 5.26% (inactive) | 3.48
CCOCCCNC(=S)N1CCC(NC(=O)C2CCCCC2)CC1 | 6.14% (inactive) | 2.16
CCCc1ccc(OCC(=O)NNC(=S)NC(=O)c2ccco2)cc1 | 87.8% (inactive) | 88.2
O=C(Nc1ccccc1C(=O)O)c1cc(S(=O)(=O)N2CCCCC2)cs1 | 1.49% (inactive) | -6
O=C(Nc1ccccc1)c1nnsc1S(=O)(=O)c1ccc(Cl)cc1 | 98.5% (active) | 97.8
Oc1ccc(CNc2ccccc2O)cc1 | 62% (active) | 57.4
CCN(CC)C(=O)Oc1ccc(OC(=O)N(CC)CC)cc1 | -3.56% (inactive) | 8.46
O=C(Nc1cccc(O)c1)c1ccc(C(=O)c2ccccc2)o1 | -18.9% (inactive) | 0.34
COC(=O)c1ccc(C2C3=C(Nc4nnnn42)c2ccccc2OC3)cc1 (centres undefined) | 98.5% (active) | -8.54
COC(=O)CSc1ccc2nnc(CCNS(=O)(=O)c3ccc(C)cc3)n2n1 | 8.31% (inactive) | 0.44
CCOc1ccccc1NC(=O)Nc1cc(OC)ccc1OC | -4.32% (inactive) | 11.2
CC[N+]1(CC)CC2=Cc3ccccc3CC2C1 (centres undefined) | 0.67% (inactive) | -6.63
Cc1ccc(-c2csc(NC(=O)c3cnccn3)n2)cc1C | -10.3% (inactive) | 14.6
OCCCC1CCCCN1Cc1nc(Cc2ccccc2Cl)no1 (centres undefined) | -11.6% (inactive) | -5.21
CN(C)CCCNC(=S)NCc1ccc(Cl)cc1 | -0.46% (inactive) | 2.88
O=Cc1cn(Cc2ccccc2)nc1-c1cccnc1 | -22.6% (inactive) | 3.85

Structure (SMILES) | inhibition [1] | inhibition (mutant strain inhibition) [%]
COc1ccc(NC(=S)NCCNC(C)=O)cc1 | 3.42% (inactive) | 8.02
CCOc1cccc(/C=C/c2ccc3ccccc3n2)c1OC(C)=O | 33% (inactive) | 25.6
CC1CC2=C(CC1/C=N/NC(N)=S)C(C)(C)CCC2 (centres undefined) | 67.3% (active) | 64.1
Cc1ccc(Nc2cc(C)nc3c(C)ccc([N+](=O)[O-])c23)cc1 | 64.8% (active) | 56.9
Cc1ccc(Nc2c(F)c(F)c(F)c(F)c2C(=O)O)c(C)c1 | -0.48% (inactive) | -18
CS(=O)(=O)N1CCc2cc(C(=O)Nc3ccccc3)ccc21 | -2.67% (inactive) | -18.5
O=C(OCC(=O)c1cccs1)C1=COCCO1 | 9.96% (inactive) | 20.9
CCOC(=O)c1cnc(-n2nc(C)cc2C)nc1-n1nc(C)cc1C | -11.1% (inactive) | -5.08
O=C(C1CCCO1)N1CCN(C(=S)Nc2cccc(Cl)c2)CC1 (centres undefined) | -4.05% (inactive) | 25.8
Cc1ccccc1CSc1nnc(-c2ccccc2)c(=O)[nH]1 | 12.9% (inactive) | -13.6
CCCN(C(=O)CSc1nnnn1C)c1c(N)n(Cc2ccccc2)c(=O)[nH]c1=O | -4.08% (inactive) | -15.2
Cc1nn(Cc2ccccc2)c(C)c1C(=O)NCCN1C(=O)S/C(=C\c2ccc(F)cc2)C1=O | 0.77% (inactive) | 0.61
CCOC(=O)c1sc(=NC(=O)/C=C/c2cccs2)n(C)c1C | 11.4% (inactive) | -7.32
S=C(NCc1ccc(Cl)cc1)NC12CC3CC(CC(C3)C1)C2 | -4.06% (inactive) | 3.59
COc1cccc(N2CCN(C(=O)Nc3ccc4c(c3)NC(=O)CO4)CC2)c1 | 43.7% (inactive) | 41.7
CCOC(=O)N1CCN(C(=S)Nc2ccc(C)cc2C)CC1 | 7.78% (inactive) | 3.64
O=C(Cc1ccccc1)NNC(=O)C1CCN(c2ncccn2)CC1 | -17.4% (inactive) | -9.74
Cc1occc1C(=O)N1CCCc2ccccc21 | -3.43% (inactive) | -8.66
CCN1CCN(CC(=O)c2cc(OC)c(OC)c(OC)c2)CC1 | -2.06% (inactive) | -0.71
C=CCNC(=S)NNC(=O)c1ccc(Br)o1 | -3.81% (inactive) | 3.41
Nc1ccc(Nc2ccccc2)cc1 | 74.9% (active) | 46
